These results are taken from PubChem BioAssay (EPA / NIEHS).

Inconclusive results are not listed. Active and inactive are the calls of the source. The calls were made as follows, unless noted: active = hit-call score of the fitted dose curve at least 0.9, where 1 is the maximum; inactive = score below 0.9.

Test [1] in a line: CCTE_Shafer_MEA_dev_firing_rate_mean: CCTE's Neural Network Formation Assay for Mean Firing Rate, Shafer Lab (AID 2284031).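 Also: curve fitted for loss of firing so AC50 reflects decreased mean firing rate.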 An outline of the steps: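 Extracellular spike frequency, AUC over DIV 5–12 recordings, in rat cortical neuron MEA cultures dosed from plating; loss direction vs DMSO.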
A short description of test [2]: CCTE_Shafer_MEA_dev_per_burst_spike_percent: CCTE's Neural Network Formation Assay for Percent of Spikes in a Burst, Shafer Lab (AID 2284032).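 Also: fitted as a decrease in burst spike percentage below DMSO baseline.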 An outline of the steps: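 Value is trapezoidal AUC over recordings on days 5, 7, 9 and 12 of the well-mean fraction of spikes falling in single-electrode bursts; rat cortical cultures exposed continuously from plating, treatment renewed DIV 5 and 9, fitted downward against DMSO.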

Test [3] can be described thus: CCTE_Shafer_MEA_dev_active_electrodes_number: CCTE's Neural Network Formation Assay for Number of Active Electrodes, Shafer Lab (AID 2284040; active = hit-call score of the fitted dose curve at least 0.9, where 1 is the maximum;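 also: potency for loss of active electrodes versus DMSO so lower counts are hits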). An outline of the steps:
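Developing rat cortical networks on MEAs, exposed DIV 0–12. Value is the AUC of active-electrode counts (≥5 spikes/min) from days 5, 7, 9, 12, relative to DMSO.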

Test [4] in a line: CCTE_Shafer_MEA_dev_burst_rate: CCTE's Neural Network Formation Assay for Burst Rate, Shafer Lab (AID 2284042).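 Also: potency for loss of burst rate below DMSO control.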 An outline of the steps:
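Cells plated, treated day 0; recorded DIV 5, 7, 9, 12; fed and re-treated DIV 5, 9. Endpoint: bursts per recording time, active-electrode well mean, trapezoidal AUC, fitted in decreasing direction against DMSO baseline.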

A short description of test [5]: CCTE_Shafer_MEA_dev_per_burst_interspike_interval: CCTE's Neural Network Formation Assay for Burst Interspike Interval, Shafer Lab (AID 2284044).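 Also: potency for a decrease of within-burst interspike interval below DMSO level.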 An outline of the steps: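 Primary rat cortical neurons on 48-well MEA plates, exposed from day 0 through day 12, treatment renewed at DIV 5 and 9. Within-burst interspike interval recorded days 5, 7, 9, 12, well-averaged, summarised as AUC; negative fit versus DMSO.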

A short description of test [6]: CCTE_Shafer_MEA_dev_burst_duration_mean: CCTE's Neural Network Formation Assay for Mean Burst Duration, Shafer Lab (AID 2284045). An outline of the steps:
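Network-formation assay in primary rat cortical neurons; treatment spans twelve days of development. Mean burst duration per well is integrated by trapezoidal AUC and fitted in the loss-of-signal direction against DMSO baseline.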

Test [7] is described as follows: CCTE_Shafer_MEA_dev_interburst_interval_mean: CCTE's Neural Network Formation Assay for Mean Interburst Interval, Shafer Lab (AID 2284046).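 Also: curve fitted for decrease in interburst interval relative to DMSO.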 An outline of the steps: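 Developing rat cortical networks on 48-well MEAs receive compound from the day of plating. Burst intervals from each active electrode are averaged per well, and AUC over the recording days is fitted in the negative direction against DMSO.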

A short description of test [8]: CCTE_Shafer_MEA_dev_inter_network_spike_interval_mean: CCTE's Neural Network Formation Assay for Mean Inter-network Spike Interval, Shafer Lab (AID 2284047).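 Also: potency for a decrease in mean inter-network spike interval below DMSO.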 In outline:
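Rat cortical cultures, 1.5 x 10^5 cells/well on 48-well MEA plates; continuous exposure days 0–12, medium and compound refreshed DIV 5, 9. Mean time between consecutive network-spike peaks; AUC across DIV 5/7/9/12; DMSO baseline, negative fitting direction.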

Test [9] in a line: CCTE_Shafer_MEA_dev_network_spike_number: CCTE's Neural Network Formation Assay for Number of Network Spikes, Shafer Lab (AID 2284048).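 Also: synchronized bursts across electrodes counted on days 5 7 9 12 and integrated as AUC; fit as a loss of signal meaning fewer network spikes than DMSO.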 In outline: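 Extracellular recordings from 16-electrode wells track network formation in rat cortical cultures under continuous treatment from plating. The endpoint is network spike number, expressed as AUC across DIV 5–12 relative to DMSO vehicle.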

Test [10] is described as follows: CCTE_Shafer_MEA_dev_spike_duration_mean: CCTE's Neural Network Formation Assay for Mean Spike Duration, Shafer Lab (AID 2284051).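 Also: mean network spike duration pooled as area under curve over DIV 5 to 12 recordings; potency for a decrease in mean network spike duration versus DMSO.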 An outline of the steps:
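Readout is the average length of network spikes, clustered firing across electrodes, summed over DIV 5, 7, 9 and 12 as area under the curve. Neurons from rat cortex developed networks on MEA plates under continuous 12-day exposure.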

Test [11] is described as follows: CCTE_Shafer_MEA_dev_network_spike_duration_std: CCTE's Neural Network Formation Assay for Standard Deviation of Network Spike Duration, Shafer Lab (AID 2284052).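 Also: area under curve of spike duration SD across recording days 5 to 12; hits are decreases in network spike duration SD versus DMSO vehicle.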 In outline:
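Read-out is the trapezoidal area-under-the-curve across recordings made on days 5, 7, 9 and 12, fitted in the negative direction against DMSO baseline. Neurons were primary rat cortical cells treated from day 0, with treatment renewed at each feed.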

A short description of test [12]: CCTE_Shafer_MEA_dev_per_network_spike_spike_number_mean: CCTE's Neural Network Formation Assay for Mean Number of Spikes in a Network Spike, Shafer Lab (AID 2284053). In outline:
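Continuous twelve-day exposure of developing rat cortical networks grown over 16 microelectrodes per well; spontaneous firing is captured at four time points, and the per-network-spike spike number is integrated over development by trapezoidal AUC.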

A short description of test [13]: CCTE_Shafer_MEA_dev_per_network_spike_spike_percent: CCTE's Neural Network Formation Assay for Percent of Spikes in a Network Spike, Shafer Lab (AID 2284054). In outline:
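Developing networks of rat cortical neurons are dosed at day 0 and recorded extracellularly four times up to day 12. The endpoint is the area under the curve of percent spikes in network spikes, fitted in the negative direction relative to DMSO.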

Test [14] can be described thus: CCTE_Shafer_MEA_dev_LDH: CCTE's Lactate Dehydrogenase Assay for Cytotoxicity in the Neural Network Formation Assay, Shafer Lab (AID 2284068; active = hit-call score of the fitted dose curve at least 0.9, where 1 is the maximum;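 also: exposure for twelve days from plating with re-dosing on DIV 5 and 9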). An outline of the steps: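 Cytotoxicity companion to network-formation recordings: rat cortical neurons received compound over 12 days of development, re-dosed at DIV 5 and 9 feeds. Viability was inferred from LDH enzyme activity relative to DMSO.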

Test [15] in a line: CCTE_Shafer_MEA_dev_AB: CCTE's Alamar Blue Assay for Cytotoxicity in the Neural Network Formation Assay, Shafer Lab (AID 2284083; active = hit-call score of the fitted dose curve at least 0.9, where 1 is the maximum;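 also: resazurin reduction fluorescence as viability of cultured neurons; twelve days of exposure from plating with re-dosing on DIV 5 and 9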). An outline of the steps: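 Fluorescent resazurin reduction serves as the viability read-out, with DMSO as negative control and baseline. Cells were primary rat cortical neurons grown on MEA plates and dosed from day 0 to day 12, treatment renewed on DIV 5 and 9.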

A short description of test [16]: CCTE_Shafer_MEA_dev_mutual_information_norm: CCTE's Neural Network Formation Assay for Mutual Information Normalization, Shafer Lab (AID 2284091).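 Also: mutual information between electrodes summarised as area under curve across four recording days; potency is for a decrease in mutual information relative to DMSO.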 In outline: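 Exposure of primary rat cortical neurons began at plating and ran to DIV 12, with full media and treatment renewal after DIV 5 and 9 recordings. Mutual information AUC (DIV 5–12) was analysed for loss versus DMSO.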

A short description of test [17]: CCTE_Shafer_MEA_dev_correlation_coefficient_mean: CCTE's Neural Network Formation Assay for Mean Correlation Coefficient, Shafer Lab (AID 2284093).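 Also: well mean pairwise spike train correlation integrated as AUC over recording days 5 to 12; potency fitted for loss of correlation relative to DMSO vehicle wells.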 In outline:
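Read-out: well-mean correlation coefficient of spike trains between electrode pairs, collapsed over four recording days as trapezoidal area-under-the-curve. Developing rat cortical neuron networks grown on MEAs received test chemical continuously from plating.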

The nature of test [18]: UKN2_HCS_IMR90_neural_migration: University of Konstanz (UKN) Leist Lab Neural Crest Cell Migration Assay in human induced IMR90 Pluripotent Stem Cells (UKN2) (AID 2284204). The conditions noted are these: actives raise or lower the signal. An outline of the steps:
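Using a 96-well stopper format with PLO/laminin/fibronectin coating, neural crest cells from iPSC migrate in cytokine-supplemented N2-S medium; after 24 h, chemicals are applied for a further 24 h, then cells are imaged after dye staining.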

Test [19] in a line: IUF_NPC1b_proliferation_BrdU_72hr: Leibniz Research Institute for Environmental Medicine (IUF) 72-hour Neural Progenitor Cell Bromodeoxyuridine (BrdU) Proliferation Assay (NPC1b) (AID 2284207). In outline: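 Neural progenitor spheres of human fetal origin are treated for three days; BrdU added for the last 16 h is quantified by luminescence ELISA, with DMSO as baseline and EGF/FGF omission as positive control.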

Test [20] in a line: IUF_NPC1a_proliferation_area_72hr: Leibniz Research Institute for Environmental Medicine (IUF) 72-hour Neural Progenitor Cell Proliferation Area Assay (NPC1a) (AID 2284208). An outline of the steps: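 Single 0.25–0.35 mm human fetal neural progenitor spheres in proliferation medium with EGF and FGF, exposed 72 h from plating without renewal at 37C, pH 7.2-7.6. Sphere area growth measured by automated phase-contrast imaging, relative to DMSO.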

A short description of test [21]: CCTE_Mundy_HCI_Cortical_Synap_Neur_Matur_NeuriteSpotCountPerNeuriteLength: CCTE's Synaptogenesis and Neurite Maturation Assay in rat cortical cells for Neurite Spot Count per Neurite Length, Mundy Lab (AID 2284210). An outline of the steps: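 Neurite-associated synapse density (synaptophysin puncta per unit neurite length) is measured by fluorescence high-content imaging in rat cortical cultures treated from DIV 7 and fixed at DIV 12, with DMSO as negative control.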

Test [22] in a line: CCTE_Mundy_HCI_Cortical_NOG_NeuriteCount: CCTE's Neurite Outgrowth Assay in rat cortical cells for Neurite Count, Mundy Lab (AID 2284212).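 Also: cells fixed about two days after chemical exposure began.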 An outline of the steps: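 Rat cortical primary cells; compound added 2 h post-plating, 1/10 dilution of working solution. Anti-betaIII-tubulin/AF488 ICC; ArrayScan neurite count vs DMSO.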

Turning to `CC1(C)C(C=C(Cl)c2ccc(Cl)cc2)C1C(=O)OC(C#N)c1ccc(F)c(Oc2ccccc2)c1` (configuration not stated), the AC50 in test [1] was 4.24 µM (active); in [2] it was 13 µM (active); in test [3] it was 12.8 µM (active); in test [4], 9.91 µM (active); in test [5], 7.6 µM (active); in [7], 13.6 µM (active). For the same compound, the AC50 in test [8] was 4.11 µM (active); in test [9] it was 14.4 µM (active); in test [10], 5.21 µM (active); in [11], 6.89 µM (active); in [12], 6.7 µM (active); in test [13] it was 23.3 µM (active). Also, the AC50 in test [14] is 14.3 µM (active); in test [15], 17.1 µM (active); in test [16], 5.42 µM (active); in test [17] it was 12.8 µM (active); in [22], 39.1 µM (active). In addition, the result in [6], in test [18], in [19], in [20] and in test [21] was inactive.

As a reminder, the AC50 is the midpoint of the concentration-response curve, whichever way the signal moves.
